Most compounds without a hit are left out; they make up all but 9.5% or so of the library.
NS1 inh: blocks influenza NS1 protein function | actives 0.4% (n = 270,000) | Potency, µM (highest dose often 46.1 µM); calls by dose curve; also: actives are rising curves; nearly all actives have a fitted effect of over 50% in size
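In this qHTS, NS1 from influenza A is expressed in budding yeast, where it slows growth. Cells are switched from glucose to 2% galactose medium (pH 6.0, -URA), treated with compound, and growth recovery is read at OD600.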
RE007 growth inh: less growth of the S. pombe RE007 Vpr strain | S. pombe RE007 Vpr strain, BacTiter-Glo ATP luminescence, 24 h | Potency, µM (top dose mostly 92.2 µM), most hits filed as inhibitors | actives 0.21% (n = 360,000) | AID 651644; active = well fitted falling curve with a large enough effect; inconclusive = small, poorly fitted or top-dose-only effect; inactive = no such curve, though single readings can be large or run the other way; also: nearly all actives have a fitted effect of over 50% in size
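Fission yeast strain RE007, carrying one chromosomally integrated HIV-1 vpr copy, was seeded at OD 0.01 in PMG+AL medium with 23 nL pinned compound. After 24 h at 30 °C and 99% humidity, viability was read by BacTiter-Glo luminescence.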
SARS PLP yeast: inhibitors of SARS-CoV papain-like protease in yeast; S. cerevisiae expressing SARS-CoV PLpro, growth rescue; Potency, µM (top dose mostly 32.9 µM), usual class: activators; AID 485353; actives 0.19% (n = 330,000); calls by dose curve; also: nearly all actives have a fitted effect of over 55% in size
Pf growth 48h: P. falciparum growth inhibition at 48 hours (one generation). actives 5.9% (n = 310,000). P. falciparum luciferase growth in erythrocytes, 48 h. Potency, µM (top dose mostly 28.7 µM), hits mostly inhibitors. AID 504832
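A one-generation exposure of luciferase-tagged malaria parasites in RPMI 1640/Albumax erythrocyte culture, 37 C and 5% CO2. Inhibition is inferred from decreased luminescence after adding detection reagent.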
Pf growth 96h: P. falciparum growth inhibition at 96 hours; P. falciparum luciferase reporter growth, 96 h; Potency, µM (series often up to 28.7 µM), actives largely listed as inhibitors; actives 6.9% (n = 320,000)
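Delayed-death screen, second-generation endpoint: infected erythrocytes, 2% hematocrit, 0.05% parasitemia final; 96 hours at 37 C, 5% CO2; luciferase detection reagent; luminescence decrease equals reduced growth.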
A number is an active result; – = inactive; ? = inconclusive; · = not tested or not shown. Unless noted, calls follow the shape of the dose curve; as a rule, active = well fitted inhibition curve with a large enough effect; inconclusive = small, poorly fitted or top-dose-only effect, or another doubt; inactive = no such curve, though single readings can be large or run the other way.

SMILES	NS1 inh	RE007 growth inh	SARS PLP yeast	Pf growth 48h	Pf growth 96h
N#CC1=C(N)SC(N)=C(C#N)C1c1ccc(C(F)(F)F)cc1	–	·	–	–	9.3µM
Clc1ccc2oc3c(Cl)ncnc3c2c1	–	–	–	–	–
COc1ccccc1Nc1c2ccccc2nc2ccccc12	–	–	–	7.4µM	2.3µM
CCSc1ncc(/C=N/Nc2ccccc2)n1C	–	–	–	5.2µM	2.6µM
COc1ccc(Nc2nc(NC(C)(C)C)nc(N3CCCC3)n2)c(OC)c1	–	–	–	·	4.65µM
Cc1nc2sc3c(NCc4ccco4)ncnc3c2c2c1COC(C)(C)C2	–	–	–	6.6µM	12µM
Cc1cc(NC(=NC2CC2)c2ccccc2F)n(-c2ccccc2)n1	·	–	–	?	–
NC(=O)N/N=C/c1ccccc1OCc1cccc2ccccc12	–	–	–	–	13µM
CC(NC(=O)Cc1cccs1)c1ccccc1 (stereo not given)	–	–	–	–	–
C[N+](C)(N)Cc1nc(-c2ccc(Cl)cc2)no1	–	·	·	·	·
S=C(N/N=C/c1ccco1)NC1CC2CCC1C2 (stereo not given)	–	–	–	·	5.2µM
CC(C)(C)C1CCN2CCC[C@](c3ccccc3)(C1)C2OCCCO (stereo not given in full)	·	–	·	·	·
C#CCOCCOCCOCCNc1nc(N2CCN(C(=O)Cn3cc(CCCCN)nn3)CC2)nc(N2CCN(C(=O)[C@H](C)n3cc(CCCN=C(N)N)nn3)CC2)n1	–	·	–	–	0.12µM
COc1ccc(C(=O)Nc2ccc(N3CCCC3)cc2)cc1	–	–	–	·	4.1µM
CCOC(=O)c1ccccc1NC(=O)c1ccc2nccnc2c1	·	–	–	?	?
CSc1ccc(CNC(=O)C(C)n2nc(C)c3c(C)n(-c4ccccc4)nc3c2=O)cc1 (stereo not given)	–	–	–	–	–
CCCC(c1nnnn1C1CCCC1)N1CCN(C(=O)c2ccco2)CC1 (stereo not given)	–	–	–	11.7µM	?
COc1ccccc1Nc1nc(-c2c(C)[nH]c3ccccc23)cs1	?	–	–	5.2µM	2.3µM
CCOC(=O)c1c(C)[nH]c(C)c1C(=O)CN1C(=O)NC2(CCCCCC2)C1=O	·	–	–	6.6µM	?
O=C(CNC(=O)c1ccco1)Nc1cc(Cl)ccc1N1CCOCC1	?	–	–	?	·
COc1ccc(OC)c(C2CC(=O)c3c([nH]c(C(=O)OCC4CCCO4)c3C)C2)c1 (stereo not given)	–	–	–	?	?
O=C(Nc1cccnc1)c1ccc(Cl)c(S(=O)(=O)N2CCCCC2)c1	–	–	–	–	?
COc1ccc(N=C2SCC(=O)N2CCc2ccc(OC)c(OC)c2)cc1	–	–	–	?	?
CC1(C)OC(=O)C2=C(C[C@@H](CCOCc3ccccc3)O[C@@H]2c2ccc(F)cc2)O1	·	–	·	·	·
Nc1nc(N)c2c(ccc3c2ccn3Cc2cccc([N+](=O)[O-])c2)n1	·	5.6µM	·	·	·
SMILES	NS1 inh	RE007 growth inh	SARS PLP yeast	Pf growth 48h	Pf growth 96h
CCOC(=O)CC1C(=O)NCCN1C(=O)c1cc2c(=O)n3ccccc3nc2s1 (stereo not given)	–	·	–	·	10.4µM
COc1cc(/C=N/Nc2ncc(C(F)(F)F)cc2Cl)cc(OC)c1OC	–	–	–	4.7µM	?
COc1ccc(-n2nc(C(=O)NCC(=O)N3CCC4(CC3)OCCO4)c3ccccc3c2=O)cc1OC	–	–	–	?	4.65µM
COc1ccccc1N1CCN(C2CCCN(C(=O)c3cc(C4CC4)on3)C2)CC1 (stereo not given)	–	–	–	–	–
Cc1ccccc1-n1c(O)c(/C=N/NC(=O)c2ccccc2O)c(=O)[nH]c1=S	–	–	–	–	–
CCc1ccccc1NC(=O)CNC(=O)CSC(=S)N1CCCC1	·	–	–	?	?
CCOC(=O)c1ccc(N2C(=O)C3CCCN3C2=S)cc1 (stereo not given)	·	–	–	?	?
Cc1c(OC(C)C(=O)NCCCn2ccnc2)ccc2c3c(c(=O)oc12)CCC3 (stereo not given)	–	–	–	12µM	12µM
Cc1c(Cl)cccc1NC(=S)NCC(C)C	–	–	?	?	3.3µM
COc1cc(/C=N/Nc2nc3ccccc3[nH]2)cc(Br)c1OCC(=O)N(C)C	–	–	–	0.47µM	0.47µM
COc1ccc(-c2nn(-c3ccccc3)cc2/C=C/C(=O)NCCCn2ccnc2)cc1OC	–	–	–	11.7µM	10.4µM
CC1CCN(C(=O)CSc2nnc3c(n2)[nH]c2ccccc23)CC1	–	–	–	?	–
COc1cccc(-n2nc(-c3ccnn3-c3ccccc3)c(=O)n(C)c2=O)c1	–	–	–	·	12µM
Cc1c(C(=O)N/N=C/c2ccccc2)sc(=S)n1C	–	–	–	–	13µM
CN(C)CCCC(=O)c1ccc2c(c1)OCO2	–	–	–	–	·
COC(=O)C1CCN(c2cc(=O)n(-c3ccccc3Cl)c(=O)[nH]2)CC1	–	–	–	6.6µM	–
CC(=O)c1ccc(S(=O)(=O)N(C)CC(=O)NCc2ccco2)cc1	·	–	–	–	–
O=C(Nc1ccc([N+](=O)[O-])cc1)Nc1ccc([N+](=O)[O-])cc1	·	·	·	2.7µM	2.4µM
Cc1ccc2c(c1)C1(OCCCO1)C(=O)N2	–	–	–	–	–
CCOC(=O)C1=C(C)N=c2s/c(=C/c3ccc(OCC(=O)O)cc3)c(=O)n2C1c1ccc(SC)cc1 (stereo not given)	?	·	–	5.2µM	?
NC(=O)CC(NC(=O)c1ccccc1)c1ccc(NCc2ccc(F)c(F)c2)c([N+](=O)[O-])c1 (stereo not given)	–	–	–	?	?
c1nc(N2CCNCC2)c2sc3nc(N4CCOCC4)c4c(c3c2n1)CCC4	–	·	–	–	–
O=C(NCCCN1CCOCC1)C(=O)NCC1OCCN1S(=O)(=O)c1ccc(Cl)cc1 (stereo not given)	·	–	·	·	·
COc1ccc(Cn2nnc(C(=O)Nc3ccc(F)cc3)c2N)cc1	–	–	–	–	1.9µM
CN1C2=C(C#N)C(c3ccccc3)(C(F)(F)F)NC(=O)N2c2ccccc21 (stereo not given)	–	–	–	·	7.4µM
CN(CC(=O)Nc1cccc(F)c1)C(=O)CCCNC(=O)c1ccc(Cl)cc1	·	–	–	–	–
CC(=O)N1CC[n+]2c(-c3ccc(Cl)cc3Cl)csc21	–	–	–	–	?
Cc1c(/C=N/Nc2nc3ccccc3[nH]2)c2ccccc2n1C	–	–	–	0.52µM	0.47µM
Cn1c(=O)c2c(nc(CN3CCOCC3)n2CCN2CCOCC2)n(C)c1=O	–	–	–	–	–
N[C@@H](CSCc1ccc(I)cc1)C(=O)O	–	·	·	·	·

Screens: PubChem, National Center for Advancing Translational Sciences (NCATS)
